Assay outcomes (PubChem)
Compounds with a hit are over-represented: about 18% of the library has one in this group of screens.
DT40 TDP1 CPT = qHTS for Inhibitors of human tyrosyl-DNA phosphodiesterase 1 (TDP1): qHTS in cells in presence of CPT. AID 686979, 2013. Potency, µM (highest dose often 46.2 µM), for inactives: at the highest dose activity change, negative = growth inhibition, actives largely listed as inhibitors. hit rate 12% among 420,000. chicken DT40 Tdp1-/-;hTDP1 cells + 20 nM CPT, ATP luminescence, 48 h; also: potency is read from the fitted curve at half-maximal effect; % is scaled to controls: 0 for no effect and ±100 for the full control effect; nearly all actives have a fitted effect of over 55% in size
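Cell growth measured by CellTiter-Glo luminescence after a minimum 48 h, 37 C compound exposure with 20 nM CPT in Tdp1-knockout DT40 cells stably expressing hTDP1, seeded 400/well; qHTS titration format.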
HepG2 tox = qHTS for Inhibitors of TGF-b: Cytotox Counterscreen. hit rate 0.76% among 410,000. Potency, µM (top dose mostly 46.1 µM), for the others: at the highest dose activity change, negative = cytotoxicity, usual class: cytotoxic. HepG2 CAGA-GFP viability, ATP luminescence, 18 h; also: potency is read from the fitted curve at half-maximal effect
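HepG2 CAGA-GFP cells (1000/well, DMEM with 1% FBS) received compound, then TGF-beta at 500 pg/mL final, and were incubated 18 hours at 37 degrees C. Viability was read by CellTiter-Glo luminescence. Media-only wells were set as complete cell-killing and DMSO as no toxicity.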
DT40 TDP1 no CPT = qHTS for Inhibitors of human tyrosyl-DNA phosphodiesterase 1 (TDP1): qHTS in cells in absence of CPT. DT40 Tdp1-/- hTDP1 cells, no CPT, ATP luminescence, 48 h. Potency, µM (series often up to 46.2 µM), for inactives: top-dose activity change, negative = growth inhibition, most hits filed as inhibitors. hit rate 15% among 420,000; also: potency is read from the fitted curve at half-maximal effect; % is scaled to controls: 0 for no effect and ±100 for the full control effect; nearly all actives have a fitted effect of over 55% in size
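Growth kinetics read by CellTiter-Glo luminescence after ≥48 hr at 37 °C. Cells: DT40 Tdp1-/- stably carrying human TDP1, 400 per well, compound exposure in the absence of CPT (DMSO vehicle).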
TDP1 block = qHTS Assay for Inhibitors of Tyrosyl-DNA Phosphodiesterase (TDP1) | Tyrosyl-DNA phosphodiesterase 1 (Homo sapiens), Q9NUW8 | recombinant TDP1, AlphaScreen DNA substrate cleavage | Potency, µM (top dose mostly 130 µM), for the others: at the top dose activity change, negative = inhibition, actives largely listed as inhibitors | hit rate 0.28% among 350,000; also: potency is read from the fitted curve at half-maximal effect; % is scaled to controls: 0 for no effect and ±100 for the full control effect; nearly all actives have a fitted effect of over 40% in size
Target sequence (Q9NUW8 whole entry, looked up): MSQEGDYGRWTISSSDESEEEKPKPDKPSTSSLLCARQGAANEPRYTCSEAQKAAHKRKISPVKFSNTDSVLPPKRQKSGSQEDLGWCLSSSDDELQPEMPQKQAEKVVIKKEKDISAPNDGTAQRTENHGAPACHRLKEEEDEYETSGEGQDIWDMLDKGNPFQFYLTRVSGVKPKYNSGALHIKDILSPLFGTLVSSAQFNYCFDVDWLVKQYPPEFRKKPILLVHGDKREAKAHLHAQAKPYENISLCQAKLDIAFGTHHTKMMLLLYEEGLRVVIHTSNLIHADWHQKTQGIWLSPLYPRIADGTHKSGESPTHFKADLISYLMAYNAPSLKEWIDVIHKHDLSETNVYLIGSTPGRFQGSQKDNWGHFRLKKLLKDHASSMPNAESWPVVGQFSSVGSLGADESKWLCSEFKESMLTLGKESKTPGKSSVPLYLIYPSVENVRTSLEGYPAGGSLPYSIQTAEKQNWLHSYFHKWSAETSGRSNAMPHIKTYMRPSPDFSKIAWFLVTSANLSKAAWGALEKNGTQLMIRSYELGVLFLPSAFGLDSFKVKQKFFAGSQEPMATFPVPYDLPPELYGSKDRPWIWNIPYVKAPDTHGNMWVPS
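AlphaScreen read-out: signal falls as enzyme removes the 3' tyrosine-FITC from a 5'-biotinylated DNA oligo (15 nM, 5 min, RT). Enzyme was E. coli-made recombinant Tdp1 at 1 nM, exposed to compound for 15 min beforehand; beads 10 ug/ml, 10 min.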
IL-1B inflam inh = qHTS for Inhibitors of Inflammasome Signaling: IL-1-beta AlphaLISA Primary Screen; THP-1 LPS/ATP IL-1B secretion, AlphaLISA, 16 h; active compounds read low; activity change, % at 57.5 µM; hit rate 4.7% among 360,000; in the data active = activity change below about -50%; inconclusive = mostly about -30% to -49%; also: % is scaled to controls: 0 for no effect and ±100 for the full control effect
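Secreted IL-1B measured by AlphaLISA bead assay after 16 h compound exposure of THP-1 cells; compounds (final up to 57.5 uM) added 1 h before LPS (250 ng/mL) and ATP (1.25 mM) stimulation; lower signal means less secretion.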
TGFb SMAD3 inh = qHTS for Inhibitors of TGF-b | HepG2 CAGA-GFP TGF-b/SMAD3 reporter, GFP fluorescence, 18 h; TGF-beta stimulated, 500 pg/mL final | Potency, µM (titrated, usually from 46.1 µM), without a hit: top-dose activity, negative = inhibition, most hits filed as inhibitors | hit rate 1.2% among 410,000; also: potency is read from the fitted curve at half-maximal effect; % is scaled to controls: 0 for no effect and ±100 for the full control effect; nearly all actives have a fitted effect of over 65% in size
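First, reporter cells (HEPG2 CAGA-GFP) rested 2 h at 37 degrees C. Next, compounds were pinned in and TGF-beta added to 500 pg/mL final. After 18 h, GFP was imaged per cell and summed per well.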
Numbers without * were called inactive; ? = inconclusive; . = no result given; [ ] = another dose, or the depositor's remark. Unless noted, calls follow the shape of the dose curve; as a rule, active = well fitted curve in the direction sought with a large enough effect; inconclusive = small, poorly fitted or top-dose-only effect, or another doubt; inactive = no such curve, though single readings can be large; an effect the other way counts as inactive or inconclusive.

SMILES | DT40 TDP1 CPT | HepG2 tox | DT40 TDP1 no CPT | TDP1 block | IL-1B inflam inh | TGFb SMAD3 inh
COc1cccc(N2CCN(S(=O)(=O)c3ccc(-c4cnc(C5CC5)o4)cc3)CC2)c1 | -20% | 11% | 0% | 1% | 23 | 2%
COc1ccccc1-c1nn2c(-c3cc(-c4ccccc4)n[nH]3)nnc2s1 | 6.3µM* | 9% | 4.5µM* | 1% | . | -5%
Cc1ccc(NC(=S)N2CCC(C(=O)c3ccc(F)cc3)CC2)cc1C | 24% | 0% | -22% | . | -16 | -17%
O=C(NC(Cc1ccccc1)C(=O)O)NC12CC3CC(CC(C3)C1)C2 (configuration not stated) | -1% | 11% | 3% | . | 24 | 0%
CCc1ccccc1S(=O)(=O)Cc1ccc(C(=O)NCCc2ccc(Cl)cc2)o1 | ? | -46% | 18µM* | 5% | . | 11µM*
COc1cccc(NC(=O)CSc2c3c(nc4ccccc24)CCCC3)c1 | 23µM* | -81% | 21µM* | 7% | -96* | ?
CC1=NN(C(=O)c2ccc(Cn3nc(C)c([N+](=O)[O-])c3C)cc2)C(O)(C(F)(F)F)C1 (configuration not stated) | ? | -42% | -20% | 0% | 6 | ?
CN(CC(=O)Nc1ccccc1Br)CC(=O)NC(c1ccccc1)c1ccccc1 | ? | -10% | ? | -3%[0.505 µM] | -51* | -5%
Cc1ccc2c(Cl)cc(Cl)c(OCC(=O)Nc3ccc(C)c(S(=O)(=O)N(C)C)c3)c2n1 | . | . | . | 5% | . | .
CC(C)Oc1cccc(C(=O)C2CCCN(Cc3ccc(Oc4ncccn4)cc3)C2)c1 (configuration not stated) | 5% | -18% | ? | 4% | -21 | -19%
Cc1cccc(C(=O)N(CCc2ccccc2)Cc2ccccc2)c1[N+](=O)[O-] | 10µM* | -31% | 7.3µM* | 1% | 0 | ?
c1ccc(CCn2nnnc2C(c2cccs2)N2CCOCC2)cc1 (configuration not stated) | 3% | -9% | -17% | 7% | 5 | -13%
Clc1ccc2c(ccc[n+]2CCC2CCCCC2)c1 | 10µM* | -3% | 8.9µM* | . | . | 3%
CCN(CC)Cc1c(O)ccc2c(=O)c(-c3ccc(Cl)cc3)coc12 | ? | -35% | -21% | . | 0 | -14%
COc1ccc(C2CC(c3ccccc3)Oc3cc(OC)c(OC)c(OC)c32)cc1 (configuration not stated) | . | -34% | . | 14% | . | 4%
CCOC(=O)c1cnc2c(OC)cccc2c1N1CCN(c2ccc(OC)cc2)CC1 | ? | 6% | 16µM* | 5% | -19 | 0%
COc1ccc(OC)c(-n2c(=O)c3ccccc3c3ccccc3c2=O)c1 | -24% | 0% | -37% | 0% | -89* | ?
Cc1ccc(CNC(=O)CSc2nc(=O)[nH]c3c2CCCC3)cc1 | 3% | 2% | 2% | 5% | . | ?
O=C(O)CSc1nc2c(cnn2-c2ccccc2)c(=O)n1-c1ccc(Br)cc1 | 1% | 1% | -18% | 5% | 27 | -21%
Cc1cccc2sc(NC(=O)CCn3cccc3)nc12 | 5% | -50% | -24% | 5% | -52* | 1%
Cc1nc2nc(-c3cccs3)[nH]c2cc1Br | ? | -29% | 16µM* | . | ? | -25%
O=C(NCc1ccc2c(c1)OCO2)c1c(F)c(F)c(F)c(F)c1F | -9% | -13% | 4% | 0% | -65* | 7%
CCCCNc1nc2c(c(=O)[nH]c(=O)n2C)n1CCCc1ccccc1 | -16% | -17% | -1% | . | 6 | 12%
CCC(=O)c1cc(Br)ccc1OCC(=O)N1CCN(S(=O)(=O)c2ccccc2)CC1 | ? | -10% | 23µM* | . | -58* | -15%
Cc1cc(C)c(C)c(S(=O)(=O)N2CCNCC2)c1C | -13% | 0% | -28% | 5% | 0 | 0%
SMILES | DT40 TDP1 CPT | HepG2 tox | DT40 TDP1 no CPT | TDP1 block | IL-1B inflam inh | TGFb SMAD3 inh
Cn1cccc1C(=O)c1ccc(Cl)cc1Cl | 5% | 4% | -20% | 2% | -7 | 0%
CC1(C)c2ssc(=S)c2-c2ccccc2N1C(=O)CSC1=NCCS1 | ? | -6% | ? | 14% | ? | -24%
O=C(Cc1cccs1)NC(Cc1c[nH]c2ccccc12)C(=O)O (configuration not stated) | 1% | 7% | 5% | 10% | -13 | -2%
Cc1cc(C(=O)O)ccc1-c1ccc(/C=C2\NC(=O)N(Cc3ccc(F)cc3)C2=O)o1 | -29% | 18% | ? | 4µM* | -6 | 36%
C(=C\c1ccccc1)/CN1CCN(C(c2ccccc2)c2nnnn2-c2ccc3c(c2)OCCO3)CC1 (configuration not stated) | ? | -24% | ? | . | 0 | ?
CCCCc1nn2c(=O)cc(COC(=O)c3ccccc3NC(=O)c3ccccc3OC)nc2s1 | -2% | -18% | 2% | 6% | . | -2%
CCCS(=O)(=O)NC(=O)C1(C)CCCN(C(=O)c2cc(C(C)(C)C)nn2C)C1 (configuration not stated) | -1% | -9% | -1% | . | 12 | 8%
COc1ccc(CNC(=O)CCS(=O)(=O)c2ccc3c(c2)CC(C)N3C(=O)C2CC2)cc1 (configuration not stated) | 15µM* | -30% | 3.7µM* | 0% | -14 | -1%
COc1cc2c(C#N)c(N3CCc4ccccc4C3)nc(N)c2c(N)n1 | 21µM* | -2% | 21µM* | 8% | -54* | 0%
